Bioassay records as filed in PubChem.
In the library only some 19% were active in any assay of this set; here they are far more common.
ELG1 DNA repair: ELG1-dependent DNA repair inhibition; HEK293T ELG1-luciferase reporter, luminescence, 16 h; DNA damage induced by 5-fluorouridine; Potency, µM (highest dose often 46.1 µM), inactives show at the top dose activity change, negative = inhibition, most hits filed as inhibitors; actives 2.3% (n = 330,000); AID 504467; further: potency means the concentration at half of the fitted maximal effect; nearly all actives have a fitted effect of over 55% in size
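In this reporter screen, reduction of luminescence relative to DMSO vehicle indicated activity. Compounds and 5-fluorouridine were added together to 2,000 cells per well, incubated for 16 hr at 37 °C, then developed with ONE-Glo.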
HT1080NT lethal: kills 2HG-producing HT-1080-NT fibrosarcoma cells; HT-1080-NT fibrosarcoma viability, CellTiter-Glo ATP luminescence, 48 h; Potency, µM (series often up to 46.1 µM), without a hit: at the highest dose activity, negative = less viability, actives largely listed as cytotoxic; actives 1.6% (n = 360,000);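 further: NT is the 2HG producing partner of a matched IDH1 knockdown line; potency means the concentration at half of the fitted maximal effect; 0% = DMSO-treated cells and -100% = media-only wells without cells; nearly all actives have a fitted effect of over 55% in size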
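Read-out is CellTiter-Glo luminescence after 10 minutes at room temperature, following 48 hours' compound treatment of HT-1080-NT cells (750 cells/well, RPMI, 5% FBS, 37 degrees C).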
IL-1B inflam inh: inhibitors of inflammasome signaling (IL-1 beta secretion) | activity change, % at 57.5 µM | AID 743279 | THP-1 LPS/ATP IL-1B secretion, AlphaLISA, 16 h; active compounds read low | actives 4.7% (n = 360,000); in the data active means activity change below about -50%; inconclusive means mostly about -30% to -49%
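Secreted IL-1B measured by AlphaLISA bead assay after 16 h compound exposure of THP-1 cells; compounds (final up to 57.5 uM) added 1 h before LPS (250 ng/mL) and ATP (1.25 mM) stimulation; lower signal means less secretion.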
DT40 TDP1 CPT: DT40-hTDP1 cell growth loss with CPT | chicken DT40 Tdp1-/-;hTDP1 cells + 20 nM CPT, ATP luminescence, 48 h | Potency, µM (titrated, usually from 46.2 µM), without a hit: at the top dose activity change, negative = growth inhibition, actives largely listed as inhibitors | actives 12% (n = 420,000); further: potency means the concentration at half of the fitted maximal effect; nearly all actives have a fitted effect of over 55% in size
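Chicken DT40 Tdp1-/- cells complemented with human TDP1, 400 cells/well, exposed to compounds plus 20 nM camptothecin for at least 48 h at 37 C; viability read as ATP content by CellTiter-Glo luminescence.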
HT1080 IDH1KD tx: kills HT-1080 cells with IDH1 knockdown; HT-1080 IDH1 knockdown viability, ATP luminescence, 48 h; Potency, µM (top dose mostly 46.1 µM), for the others: at the highest dose activity, negative = toxicity, most hits filed as cytotoxic; actives 2% (n = 360,000);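 further: potency means the concentration at half of the fitted maximal effect; 0% = DMSO wells and -100% = cell-free medium wells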
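% activity derives from luminescence (CellTiter-Glo), normalised to DMSO and no-cell wells. HT-1080-IDH1KD cells, 750/well, had 48 h compound exposure at 37 °C.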
TDP1 cell noCPT: qHTS for Inhibitors of human tyrosyl-DNA phosphodiesterase 1 (TDP1): qHTS in cells in absence of CPT | DT40 Tdp1-/- hTDP1 cells, no CPT, ATP luminescence, 48 h | Potency, µM (series often up to 46.2 µM), inactives show at the highest dose activity change, negative = growth inhibition, actives largely listed as inhibitors | actives 15% (n = 420,000) | AID 686978, 2013; further: potency means the concentration at half of the fitted maximal effect; nearly all actives have a fitted effect of over 55% in size
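DT40 Tdp1-/-;hTDP1 cells, no CPT (DMSO vehicle only), 400 cells/well; compounds pin-transferred; ≥48 hr, 37 °C; CellTiter-Glo 30 min RT dark, luminescence read.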
Active calls of the source: *; u = inconclusive; x = not tested or not shown; [ ] = dose if it differs, or a comment. Unless noted, the call rests on the fitted dose curve; in most records, active means well fitted curve in the direction sought with a large enough effect; inconclusive means small, poorly fitted or top-dose-only effect, or another doubt; inactive means no such curve, though single readings can be large; an effect the other way counts as inactive or inconclusive. Unless noted, on the % scale 0 is the no-effect control and ±100 the full control effect.

SMILES	ELG1 DNA repair	HT1080NT lethal	IL-1B inflam inh	DT40 TDP1 CPT	HT1080 IDH1KD tx	TDP1 cell noCPT
COC(=O)C1CCN(C(=O)CN2C(=O)NC(CC(C)C)C2=O)CC1 (stereo unspecified)	12%	-3%	-11	1%	-5%	-6%
Cc1sc2ncnc(SCC(=O)N3c4ccccc4Sc4ccc(Cl)cc43)c2c1C	9%	14%	15	-10%	15%	u
COc1ccc(CNc2nc3ccccc3n2Cc2ccccc2)cc1OC	18%	0%	u	u	-26%	18µM*
CN(C)S(=O)(=O)c1ccc2nc(NC(=O)c3cccnc3)sc2c1	x	7%	-7	-21%	7%	-11%
C=CCc1cccc(/C=N/NC(=O)CNc2ccccc2)c1O	x	u	89	21µM*	18µM*	5.2µM*
COc1ccc(-c2coc3cc(OC(C)=O)cc(OC(C)=O)c3c2=O)cc1	x	x	x	9%	x	10%
CCOC(=O)CSc1nc2c(sc3ccccc32)c(=O)n1CCc1ccccc1	x	x	x	-18%	x	u
CCOc1ccc(NC(=O)C2CCN(S(C)(=O)=O)CC2)cc1	8%	-3%	0	u	3%	10%
COc1cc(NC(=O)Cc2ccccc2)ccc1NC(=O)c1ccco1	20%	28%	u	0%	u	-28%
COc1cccc(OCc2cc(C(=O)N3CCN(C4CCCCC4)C(=O)C3)no2)c1	-3%	6%	14	-6%	-3%	-29%
O=C(C[n+]1ccccc1)Nc1cc(C(F)(F)F)ccc1Cl	15%	-6%	-9	9%	-10%	-28%
COc1ccc(N2CCN(CCNC(=O)Nc3ccc(Cl)cc3)CC2)cc1	u	0%[9.24 µM]	-26	u	u	u
COc1ccc(S(=O)(=O)N(CCc2ccccc2)CC(=O)Nc2cccc(OC)c2)cc1	x	x	x	u	x	18µM*
O=C1c2sc3nc4n(c(=O)c3c2CCC1Br)CCCCC4 (stereo unspecified)	u	7%	-93*	3.3µM*	-5%	2.9µM*
O=C(OCCN1CCCC1)C1(c2ccccc2)CCCC1	-1%	-2%	0	-24%	-6%	-6%
Cc1ccc(OCCCC(=O)NCc2ccco2)cc1	5%	13%	3	-12%	18%	2%
COc1ccc(N(C(=O)/C=C\C(=O)Nc2ccc(C)cc2)C(C(=O)NCc2ccco2)c2ccc(C)cc2)cc1 (stereo unspecified)	x	x	x	6.5µM*	x	4.1µM*
O=C(O)CNc1nc(-c2ccccc2)nc2ccccc12	20%	2%	20	-7%	-3%	-15%
O=C(Nc1ccc2c(c1)OCO2)[C@@H]1[C@@H]2C(=O)N(C3CCCCC3)C(=O)[C@@H]2C2c3ccccc3C=CN21 (stereo partly specified)	2%	x	x	x	x	x
Cc1ccc(-c2nnn(C(C)C(=O)N3c4ccccc4CCc4ccccc43)n2)cc1 (stereo unspecified)	u	-16%	-1	u	-8%	29µM*
O=C(NC(c1ccccc1)c1ccsc1)C1CCN(CCOc2ccc(Cl)cc2Cl)CC1 (stereo unspecified)	x	18µM*	-68*	u	16µM*	u
CC(C)CCNC(=O)Nc1ccc2c(c1)N(Cc1ccccc1)C(=O)c1ccccc1S2	x	x	x	18µM*	x	u
COc1cccc(C(=O)Nc2cccc(C(C)=O)c2)c1	u	6%	14	22%	3%	-4%
CN(C)c1ccc(C(=O)Nc2ccc(S(=O)(=O)Nc3nccs3)cc2)cc1	8%	9%	5	-5%	4%	-4%
CCc1cccc(NC(=O)Cn2c(=O)n(CCC(=O)NCC3CCCO3)c(=O)c3cc(OC)c(OC)cc32)c1 (stereo unspecified)	u	0%	-6	u	8%	u
SMILES	ELG1 DNA repair	HT1080NT lethal	IL-1B inflam inh	DT40 TDP1 CPT	HT1080 IDH1KD tx	TDP1 cell noCPT
N#CC1=C(N)C(C#N)(C#N)C(c2cccnc2)C2CC(c3ccccc3)CC=C12 (stereo unspecified)	u	u	4	16µM*	-8%[9.24 µM]	21µM*
Cc1ccccc1NC(=O)CN(C)S(=O)(=O)c1cccc2nsnc12	x	x	x	-6%	x	-26%
CC(C)(C)C(=O)[C@@H]1[C@@H]2C(=O)N(C3CCCCC3)C(=O)[C@@H]2[C@H]2c3ccccc3C=CN12	10%	-9%	-13	23µM*	-9%	u
c1ccc2c(c1)[nH]c1c(N3CCC4(CC3)OCCO4)ncnc12	21µM*	-28%	-12	16µM*	u	7.3µM*
Nc1sc2c(c1C(=O)NCCc1ccccc1)CCCC2	x	5%	-1	u	3%	15µM*
Cc1ccc(O)c(C(=O)/C=C/c2ccc3c(c2)OCCCO3)c1	u	u	-105*	u	u	u
COc1cc(/C=C(/C#N)c2nc3ccccc3[nH]2)ccc1OCC(=O)Nc1ccccc1C(C)C	u	16%	19	4.6µM*	8%	5.8µM*
CCOc1ccccc1NC(=O)N1CCc2c(sc3c2CCCC3)C1c1ccccc1 (stereo unspecified)	x	x	x	u	x	23µM*
COc1ccc(NC(=O)c2nnn(CC(=O)Nc3ccc4c(c3)OCO4)c2N)c(OC)c1	u	-23%	-8	-35%	u	1%
COc1ccc([N+](=O)[O-])cc1NC(=O)c1ccc(N(Cc2ccccc2Cl)S(C)(=O)=O)cc1	-9%	-1%	0	-16%	-6%	u
O=C(Cc1ccc(NC(=O)N2CCSc3ncccc32)cc1)NCCc1ccccc1	x	x	x	u	x	-25%
C=CCC[C@H](Cc1ccc(F)cc1)C(=O)OC[C@@H](Cc1c[nH]c2ccccc12)NC(=O)[C@@H](CC=C)CC(=O)N(CCO)Cc1ccccc1	26µM*	u	-62*	u	u	u
CN1CCCN(c2cc(-c3ccc4ccccc4c3)nc3ccnn23)CC1	x	u	-22	21µM*	0%	21µM*
OC(COc1cccc2ccccc12)CN1CCN(c2ccccc2)CC1 (stereo unspecified)	6%	-23%	-14	18µM*	-2%	u
CCOc1ccccc1C(=O)OCC(=O)Nc1nnc(-c2ccccc2)o1	25%	-3%	15	u	-14%	16µM*
COc1ccc(OCC(=O)Nc2cc(-c3nn4c(C)nnc4s3)ccc2C)cc1	3%	1%	-1	-4%	8%	0%
CCN(CC(=O)Nc1ccc(NC(C)=O)cc1)C(=O)CCCOc1ccc(C(C)(C)C)cc1	u	-30%	-1	18µM*	u	23µM*
CCCCCCNS(=O)(=O)c1ccc(NC(=O)C2CCCO2)cc1 (stereo unspecified)	-4%	1%	6	9.2µM*	3%	10µM*
CCN1CCN(CCNC(=O)c2ccc3c(c2)N(Cc2ccc(F)cc2)C(=O)/C(=C/c2ccccc2)S3)CC1	u	6.5µM*	-102*	12µM*	5.2µM*	8.2µM*
COc1ccc(-c2cn3cccnc3n2)cc1NC(=O)c1ccccc1C(F)(F)F	x	x	x	-25%	x	-13%
CCCC(O)c1nc2ccccc2n1CCCOc1ccc(Cl)cc1 (stereo unspecified)	x	x	x	3.7µM*	x	3.3µM*
